PubChem BioAssay (Tox21)
“And” between values parts separate entries of the source, which are not always exact repeats. Identical values can stand only once. Results filed as inconclusive are left out. Entries that show only a call come without a potency. The source holds several records for some structures; these can differ, active in one and inactive in another. The source made the active and inactive calls. Unless noted, calls follow the shape of the dose curve; as a rule, active = well fitted curve in the direction sought with a large enough effect in the repeat runs; inconclusive = weak or mixed curves; inactive = no such curve, though single readings can be large; an effect the other way counts as inactive or inconclusive.

How the values were obtained:
[1] = A CellTox Green Cytotoxicity Assay to monitor cytotoxicity in HepG2 cells - 8 hour (AID 1224890); also: nearly all actives have a fitted effect of over 45% in size; also: potency is read from the fitted curve at half-maximal effect
Method in brief: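 HepG2 cells were seeded together with the CellTox Green dye at 600 cells/well, left 5 h at 37 C/5% CO2, then given compounds in DMSO. Fluorescence from dye bound to dead-cell DNA was read repeatedly over 40 h of treatment at 37 C.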

[2] = qHTS assay to identify small molecule antagonists of the estrogen receptor alpha (ER-alpha) signaling pathway using the BG1 cell line in the presence of 0.1 nM 17-beta-estradiol - cell viability counter screen (AID 1259241); also: nearly all actives have a fitted effect of over 40% in size; also: potency is read from the fitted curve at half-maximal effect
Method in brief: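 Live-cell protease activity (CellTiter-Fluor fluorescence, 30 min) was read in the same wells after VM7Luc4E2 cells had been exposed to compounds with 0.1 nM 17beta-estradiol for 22 hr at 37C.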

[3] = qHTS assay to identify small molecule antagonists of the androgen receptor (AR) signaling pathway using the MDA cell line in the presence of 0.5 nM R1881 - cell viability counter screen (AID 1259242); also: nearly all actives have a fitted effect of over 45% in size; also: potency is read from the fitted curve at half-maximal effect
Method in brief: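 MDA-kb2 cells (human breast carcinoma, stably carrying MMTV-luciferase reporter) were exposed to compounds with 0.5 nM R1881 (final) for 16 hr at 37C, 0% CO2; viability then read as live-cell protease fluorescence (CellTiter-Fluor, 30 min) in the same wells.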

[4] = qHTS assay to identify small molecule phospholipidosis (PLD) inducers (AID 1259344; active = well fitted curve in the direction sought with a large enough effect; an effect the other way counts as inactive or inconclusive)
Method in brief: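 HepG2 cells on collagen I, attached 4 h at 37 C, were co-treated with compound and LipidTOX Red dye for 24 h at 37 C, then fixed with paraformaldehyde plus Hoechst 33342 and imaged by high-content microscopy for phospholipid accumulation.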

[5] = qHTS assay to identify small molecule HDAC inhibitors (AID 1259364); also: nearly all actives have a fitted effect of over 45% in size; also: potency is read from the fitted curve at half-maximal effect
Method in brief: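 Wild-type HCT-116 cells were plated overnight, exposed to compounds for 2 h at 37 °C, then given HDAC-Glo class I/II luminogenic reagent for 30 min at room temperature before luminescence was read.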

[6] = qHTS assay to identify small molecule HDAC inhibitors - cell viability counter screen (AID 1259365); also: series mostly up to about 92 µM; nearly all actives have a fitted effect of over 50% in size
Method in brief: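 HCT-116 (wild type), 1,500 cells/well, overnight 37C/5% CO2; compound in DMSO 2hr; CellTiter-Glo 30min RT; luminescence read.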

[7] = qHTS assay to identify small molecule agonists of the sonic hedgehog signaling (Shh) pathway - cell viability counter screen (AID 1259366); also: nearly all actives have a fitted effect of over 50% in size; also: potency is read from the fitted curve at half-maximal effect
Method in brief: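 CellTiter-Fluor fluorescence read-out, 1 hr at 37C, added after 23hr compound exposure. Cells: 3T3 Gli1-Luc, an NIH/3T3 clone with stably integrated Gli1-Luc reporter, plated 4hr before compound.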

[8] = qHTS assay to identify small molecule antagonists of the sonic hedgehog signaling (Shh) pathway - cell viability counter screen (AID 1259367); also: nearly all actives have a fitted effect of over 55% in size
Method in brief: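 NIH/3T3-derived Gli1-Luc reporter cells (2,000 per well) rested 4 hr at 37 C, then received DMSO compounds plus conditioned medium. After 23 hr of treatment, CellTiter-Fluor was added for 1 hr at 37C and fluorescence read.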

[9] = qHTS assay to identify small molecule agonists of the sonic hedgehog signaling (Shh) pathway (AID 1259368; calls by dose curve; also: series mostly up to about 92 µM; nearly all actives have a fitted effect of over 15% in size)
Method in brief: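 NIH/3T3-derived 3T3Gli1-Luc cells carrying a stably integrated Gli1 response element–firefly luciferase reporter were plated, left 4 hr at 37 C, then given compounds in DMSO for 24 hr. Luminescence was read 30 min after adding luciferase reagent.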

[10] = qHTS assay to identify small molecule antagonists of the sonic hedgehog signaling (Shh) pathway (AID 1259369; calls by dose curve; also: nearly all actives have a fitted effect of over 45% in size; also: potency is read from the fitted curve at half-maximal effect)
Method in brief: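 NIH/3T3-derived 3T3Gli1-Luc cells with stably integrated Gli1-Luc reporter were preincubated 4hr at 37 C, then given compounds in DMSO plus Shh conditioned medium and incubated 24hr. Firefly luciferase luminescence read after 30min reagent at room temperature.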

[11] = qHTS assay to identify small molecule agonists of the estrogen receptor beta (ER-beta) signaling pathway - cell viability counter screen (AID 1259380); also: nearly all actives have a fitted effect of over 30% in size; also: potency is read from the fitted curve at half-maximal effect
Method in brief: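 ER-beta-UAS-bla HEK293T cells in medium with 2% charcoal-stripped FBS were preincubated 6 hr at 37C, dosed with compound in DMSO for 16 hr, then after the bla read, CellTiter-Glo was added for 30 min at room temperature; luminescence recorded.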

[12] = qHTS assay to identify small molecule antagonists of the estrogen receptor beta (ER-beta) signaling pathway - cell viability counter screen (AID 1259382); also: nearly all actives have a fitted effect of over 55% in size; also: potency is read from the fitted curve at half-maximal effect; as to activity change, negative = cytotoxicity: series mostly up to about 92 µM
Method in brief: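 ER-beta-UAS-bla HEK293T cells (2,000/well, 2% charcoal-stripped FBS) were pre-incubated 6 hr at 37C, then given compound plus 1nM final 17-beta-estradiol for 16 hr. Viability was read in the same wells by CellTiter-Glo luminescence after 30 min at room temperature.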

[13] = qHTS assay to identify small molecule agonists or antagonists of the thyroid stimulating hormone receptor (TSHR) signaling pathway - wild type cell line counter screen (AID 1259384; calls by dose curve)
Method in brief: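 Wild-type HEK293 cells were plated 18 h at 37 C/5% CO2, pin-dosed with compound plus Ro20-1724 medium, held 30 min at room temperature, then given cAMP-d2 and anti-cAMP-cryptate; fluorescence was read after 1 h. Fifteen concentrations, triplicate.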

[14] = target: Estrogen receptor beta (Homo sapiens) (UniProt Q92731); experiment: qHTS assay to identify small molecule agonists of the estrogen receptor beta (ER-beta) signaling pathway (AID 1259377; active = well fitted activation curve with a large enough effect in the signal ratio in the repeat runs, not every such curve was filed as active; the % refers to the signal ratio)
Estrogen receptor beta (Homo sapiens), sequence (Q92731 whole entry, looked up): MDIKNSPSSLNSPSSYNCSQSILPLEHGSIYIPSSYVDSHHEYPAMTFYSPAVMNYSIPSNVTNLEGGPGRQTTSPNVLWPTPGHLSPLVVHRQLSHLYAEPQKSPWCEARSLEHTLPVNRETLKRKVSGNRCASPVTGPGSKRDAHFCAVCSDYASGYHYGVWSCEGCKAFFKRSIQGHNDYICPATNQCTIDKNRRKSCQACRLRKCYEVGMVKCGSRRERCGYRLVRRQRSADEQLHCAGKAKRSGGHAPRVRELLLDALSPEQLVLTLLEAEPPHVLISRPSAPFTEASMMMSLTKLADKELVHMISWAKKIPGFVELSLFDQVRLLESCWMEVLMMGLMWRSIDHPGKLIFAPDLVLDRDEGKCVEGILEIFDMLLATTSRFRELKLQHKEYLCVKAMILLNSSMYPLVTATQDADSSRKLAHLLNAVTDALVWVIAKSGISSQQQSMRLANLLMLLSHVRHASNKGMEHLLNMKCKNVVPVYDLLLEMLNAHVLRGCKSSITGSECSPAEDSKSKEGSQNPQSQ
Method in brief: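 Beta-lactamase reporter readout: fluorescence of LiveBLAzer B/G FRET substrate after 2 h at room temperature, following 16 h compound treatment of ER-beta-UAS-bla HEK293T cells at 37C in 2% charcoal-stripped FBS medium.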

[15] = qHTS assay to identify small molecule agonists of the androgen receptor (AR) signaling pathway in the presence of an antagonist - cell viability counter screen (AID 1259379); also: nearly all actives have a fitted effect of over 25% in size; also: potency is read from the fitted curve at half-maximal effect; as to activity change, negative = cytotoxicity: series mostly up to about 92 µM
Method in brief: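 MDA-kb2 human breast carcinoma cells (stable MMTV-luciferase, AR/GR responsive) were seeded 3,000 cells/well, pre-incubated 5 hr at 37C without CO2, then given 3.0uM nilutamide and compounds at 15 concentrations for 16 hr. Viability was read by CellTiter-Fluor fluorescence.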

[16] = target: Estrogen receptor beta (Homo sapiens) (UniProt Q92731); experiment: qHTS assay to identify small molecule antagonists of the estrogen receptor beta (ER-beta) signaling pathway (AID 1259378; active = well fitted inhibition curve with a large enough effect in the signal ratio in the repeat runs, not every such curve was filed as active; the % refers to the signal ratio; also: potency is read from the fitted curve at half-maximal effect)
Method in brief: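 ER-beta-UAS-bla HEK293T (GripTite) cells in 2% charcoal-stripped FBS medium were preincubated 6 hr at 37C, dosed with compound, then stimulated with 1 nM E2 (final) for 16 hr; beta-lactamase reporter read by B/G FRET fluorescence after 2 hr substrate loading.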

[17] = target: Estrogen receptor (Homo sapiens) (UniProt P03372); experiment: qHTS assay to identify small molecule antagonists of the estrogen receptor alpha (ER-alpha) signaling pathway using the BG1 cell line in the presence of 0.1 nM 17-beta-estradiol (AID 1259244); also: potency is read from the fitted curve at half-maximal effect; nearly all actives have a fitted effect of over 50% in size
Estrogen receptor (Homo sapiens), sequence (P03372 whole entry, looked up): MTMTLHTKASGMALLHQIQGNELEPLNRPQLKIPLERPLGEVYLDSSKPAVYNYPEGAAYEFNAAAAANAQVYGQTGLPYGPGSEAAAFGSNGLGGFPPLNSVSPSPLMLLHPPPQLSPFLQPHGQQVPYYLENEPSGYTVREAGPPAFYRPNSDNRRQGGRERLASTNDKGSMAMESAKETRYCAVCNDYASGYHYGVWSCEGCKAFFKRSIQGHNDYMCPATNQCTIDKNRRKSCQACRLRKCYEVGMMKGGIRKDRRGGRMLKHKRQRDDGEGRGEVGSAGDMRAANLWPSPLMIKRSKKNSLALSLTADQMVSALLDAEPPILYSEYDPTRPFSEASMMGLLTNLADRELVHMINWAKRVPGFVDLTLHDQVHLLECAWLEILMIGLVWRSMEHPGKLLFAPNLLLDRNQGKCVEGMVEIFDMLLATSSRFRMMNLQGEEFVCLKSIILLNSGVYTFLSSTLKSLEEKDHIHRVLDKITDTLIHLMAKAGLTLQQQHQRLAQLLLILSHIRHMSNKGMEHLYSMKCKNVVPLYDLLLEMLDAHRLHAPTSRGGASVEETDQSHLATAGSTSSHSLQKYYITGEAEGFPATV
Method in brief: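 VM7Luc4E2 cells (endogenous full-length ER-alpha, stable 4xERE-luciferase) were grown 5 days in phenol red-free medium with charcoal-stripped FBS, then exposed 22 h at 37C to compounds plus 0.1 nM (final) 17beta-estradiol; ONE-Glo luminescence read-out.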

| Structure (SMILES) | Potency [1] | Potency [2] | Potency [3] | Potency [4] | Potency [5] | outcome [6] | Potency [7] | Potency [8] | Potency [9] | Potency [10] | Potency [11] | Potency [12] | outcome [13] | Potency [14] | Potency [15] | Potency [16] | PLD induction [4] | Potency [17] | viability change, negative = cytotoxic [7] | activity change, negative = cytotoxicity [12] |
| --- | --- | --- | --- | --- | --- | --- | --- | --- | --- | --- | --- | --- | --- | --- | --- | --- | --- | --- | --- | --- |
| CCCC(=O)O | inactive | inactive | inactive | inactive | inactive | inactive | inactive | inactive | inactive | inactive | inactive | inactive | inactive |  |  |  |  |  |  |  |
| O=C1OC2(c3cc(Br)c(O)c(Br)c3Oc3c2cc(Br)c(O)c3Br)c2c(Cl)c(Cl)c(Cl)c(Cl)c21 | 3.47 µM (active) and 16.7 µM (active) | 8.64 µM (active) and 23.4 µM (active) | 6.12 µM (active) and 18.6 µM (active) |  | inactive | inactive | 9.7 µM (active) and 16.6 µM (active) |  | inactive | inactive | inactive | inactive | inactive | inactive | 21.7 µM (active) and 16.6 µM (active) |  |  |  |  |  |
| COC(=O)c1ccccc1 | inactive | inactive | inactive |  | inactive | inactive | inactive |  | inactive | inactive | inactive | inactive | inactive | inactive | inactive | inactive |  |  |  |  |
| Cc1ccc(C(=O)c2cc(O)c(O)c([N+](=O)[O-])c2)cc1 | inactive | inactive | 54.5 µM (active) |  | inactive | inactive | inactive |  | inactive | 24.3 µM (active) | inactive | inactive | inactive |  |  |  | 0.47% [at 7.66 µM] (inactive) |  |  |  |
| COc1ccc(C(=O)CC(=O)c2ccc(C(C)(C)C)cc2)cc1 | inactive and 75.6 nM (active) | inactive | inactive | inactive | inactive | inactive | inactive |  | inactive | inactive | inactive | inactive | inactive |  | 58.7 µM (active) and inactive |  |  |  |  |  |
| CC(=O)O[C@]1(C(C)=O)CC[C@H]2[C@@H]3C=C(Cl)C4=CC(=O)[C@@H]5C[C@@H]5[C@]4(C)[C@H]3CC[C@@]21C | inactive | inactive | inactive |  | inactive | inactive | inactive | inactive | inactive | 4.32 µM (active) and 27.3 µM (active) and inactive |  | inactive | inactive | inactive |  | 54.5 µM (active) |  |  |  |  |
| O=C(Nc1ccc([N+](=O)[O-])cc1Cl)c1cc(Cl)ccc1O | inactive |  | 2.17 µM (active) and 1.46 µM (active) | inactive | 969 nM (active) and 580 nM (active) | inactive | 68.6 µM (active) |  | inactive |  | 8.63 µM (active) and 92 nM (active) | 2.17 µM (active) | inactive |  | 1.93 µM (active) and 1.46 µM (active) |  |  | 2.43 µM (active) and 1.64 µM (active) | -20.9% [at 19 µM] (inactive) | -26.7% [at 19 µM] (inactive) |
